Compounds with a hit are over-represented: about 12% of the library has one in this group of screens.
WT yeast gro inh – growth inhibition of WT strain, primary screen, mitochondrial fusion inhibitor project, WT and mutant strains, chemical genetic; 2.1% of 190,000 active; mitochondrial fusion phenotypic screen; inhibition, % at 10 µM; in the data active = inhibition above about 58%; tested in S. cerevisiae
L major viab – Leishmania major promastigote growth inhibition, primary screen; Leishmania major promastigotes, resazurin fluorescence viability; AID 1063, 2008; 9% of 200,000 active; inhibition, % at 10 µM; in the data active = inhibition above about 50%;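 note: promastigotes grown with compound for 44 hours at 28 °C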
CHOP inhibitor – inhibitors of CHOP promoter induction, primary screen, cell-based, unfolded protein response, luciferase reporter; CHO-K1 CHOP-promoter luciferase, tunicamycin-induced, 15-18 h; inhibition, % at 10 µM; 3.8% of 220,000 active; AID 2732, 2010;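 active = compounds that reduced the stress-induced luciferase reporter signal by more than about 70% of percent inhibition, limit read from the data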
Arbovirus anti – antivirals against arbovirus infection, primary screen, cell-based, full library, 10K replicate subset; 0.37% of 200,000 active; inhibition, % at 10 µM; arbovirus infection cell-based antiviral screen; AID 1251, 2008; in the data active = inhibition above about 30%
Hits are given with their value; n = inactive; x = not tested or not shown.

SMILES	WT yeast gro inh	L major viab	CHOP inhibitor	Arbovirus anti
O=C(CCc1ccccc1)NC(c1cccs1)c1cc(Cl)c2cccnc2c1O (centres undefined)	n	99	89	n
CCOC(=O)C1=C(C)NC(=NC)SC1c1ccccc1 (centres undefined)	n	n	n	n
CC1CC(C)CN(CC(O)COCCOc2ccc(Br)cc2)C1 (centres undefined)	n	92	n	n
Cc1ccccc1OCC(=O)N(Cc1nc(-c2ccccc2)no1)C(C)C	n	n	n	n
Cc1cccc(C)c1N(CC(=O)Nc1cccc(N(C)S(C)(=O)=O)c1)S(C)(=O)=O	n	98	n	n
COc1ccc(C2=C(CC(=O)O)C(=O)CC2)cc1	n	n	n	n
O=C(Cn1nc(-c2cccc(Cl)c2)ccc1=O)Nc1ccc(C(=O)NC2CC2)cc1	n	n	n	n
CCOc1ccc(C2C=C(c3ccccc3)Nc3nnnn32)cc1 (centres undefined)	n	n	n	n
CC(=O)Nc1ccc2c(c1)ncn2-c1ccc(C)cc1	n	n	n	n
CSc1ccc(CN2CCN(C3CCCC3)C(CCO)C2)cc1 (centres undefined)	n	62	n	n
O=C(CNc1cccc(C(F)(F)F)c1)N/N=C/c1ccccc1C(=O)O	x	x	n	x
COC(=O)c1ccc(C(NC(=O)OCc2ccccc2)/C(F)=C/[C@@H](C)C(=O)NCc2ccc(OC)c(OC)c2)cc1 (some centres undefined)	n	n	n	n
Cc1ccc(S(=O)(=O)NCc2ccc(C(=O)NCc3cccnc3)cc2)cc1	n	n	n	n
COc1ccc(C(=O)Nc2ccccc2C(=O)O)cc1Cl	n	67.2	n	56.1
Cn1c(-c2ccc3c(c2)OCO3)cnc1NCc1cccc(O)c1	n	63	n	n
CC1=NN(c2ccc(C(=O)OC(C)C)cc2)C(=O)/C1=C\C=C\c1ccco1	n	76.0	n	n
Cc1ccc(-n2nnnc2SCC(=O)Nc2cccc(NC(=O)c3ccco3)c2)cc1C	n	66	n	n
Cc1cccc(OCC(=O)Nc2ccc3c(c2)OCO3)c1C	n	73	n	n
Cc1ccc2oc(-c3ccc(NC(=O)CC(C)C)cc3)nc2c1	n	n	n	n
C=CCn1c(SCc2nc3ccccc3c(=O)[nH]2)nc2sc3c(c2c1=O)CCCC3	x	x	n	x
Nc1nnc(Cc2cccc(Br)c2)s1	x	x	n	x
CCOC(=O)c1c(N)n(C2CC(C)(C)NC(C)(C)C2)c2nc3ccccc3nc12	n	83.3	n	n
COc1ccc(OC)c(NC(=O)C2CCN(S(=O)(=O)c3c(C)noc3C)CC2)c1	n	n	n	n
CN(C)CCCN(C(=O)CCOc1ccccc1)c1nc2ccc(F)cc2s1	n	93	n	n
C/C(=N\NC(=O)COc1ccc([N+](=O)[O-])cc1)C(C)(C)C	n	n	n	81.0
SMILES	WT yeast gro inh	L major viab	CHOP inhibitor	Arbovirus anti
CCOC(=O)c1ccc(NC(=O)COc2ccccc2CNCCc2ccccc2)cc1	n	100.5	n	n
Cc1ccc(C2CC(C(F)F)n3ncc(C(=O)Nc4cnn(Cc5ccccc5C)c4)c3N2)cc1 (centres undefined)	n	n	72.6	n
CC(=O)c1c(C)[nH]c(C(=O)OCC(=O)Nc2ccc(C)cc2[N+](=O)[O-])c1C	n	n	89	n
CCN(CC)C(=O)Cn1c(=O)n(-c2ccc(CC(=O)NCc3ccccc3)cc2)c(=O)c2sccc21	n	n	n	n
O=C1COC(c2ccccc2)C2CCCCN12 (centres undefined)	n	n	n	n
CCOC(=O)C1CCCN(C2CCN(Cc3nc(-c4ccccc4)no3)CC2)C1 (centres undefined)	n	73	n	n
O=C(C[n+]1ccc(/C=N/O)cc1)N1CCCCC1	x	x	n	x
Cc1ccc(NC(=O)C(OC(=O)c2ccc(NC(N)=O)cc2)c2ccccc2)cc1Cl (centres undefined)	n	n	91	n
NS(=O)(=O)c1ccc(NC(=O)COC(=O)c2cn(-c3ccccc3)nc2-c2ccc(F)cc2)cc1	n	n	78	n
Cc1ccccc1NC(=S)NCCSc1ccc(Cl)cc1	79.7	n	n	n
c1ccc(-n2c(Cc3cccnc3)nc3cnccc32)cc1	x	n	x	x
CCOc1ccc(C(CC(=O)O)NC(=O)C23CC4CC(CC(C4)C2)C3)cc1 (centres undefined)	n	n	n	n
COC(=O)c1ccc(/C=C/c2ccc3cccc(OC(C)=O)c3n2)cc1	n	n	n	n
Cn1nc(CSc2ccccc2)c(C=O)c1Cl	n	n	n	n
COc1ccc(C(=O)COC(=O)CCc2nc3ccccc3[nH]c2=O)cc1Br	n	n	n	n
CC(C)C12CN3CC(C(C)C)(CN(C1)C3c1ccc([N+](=O)[O-])o1)C2=O (centres undefined)	x	x	n	x
O=C(Cn1c(=O)oc2cc(S(=O)(=O)N3CCCCCC3)ccc21)NC1CCCCC1	n	n	n	n
O=C(COc1ccc(S(=O)(=O)NC2CCCCC2)cc1Cl)NCc1ccc2c(c1)OCO2	n	73	n	n
Cc1ccc(NC2=NC(=S)N(CC#N)C23CCCCC3)cc1	n	n	n	n
[O-][n+]1onc2c3cc(-c4ccccc4)nnc3ccc21	n	n	n	n
CC(C)(C)n1nnnc1C(c1cccs1)N(Cc1ccccc1)Cc1cccnc1 (centres undefined)	n	99	n	n
CCOC(=O)CC(=O)N/N=C/c1c(N)n(C)c(=O)n(C)c1=O	n	n	n	n
CN(C)c1ccc(C(=O)/C=C/c2ccc(Br)cc2)cc1	n	90	n	n
O=C(Nc1nnc(-c2ccc(F)cc2)o1)c1cccc([N+](=O)[O-])c1	76	96	n	n
O=C(/C=C/c1ccoc1)c1ccccc1O	n	76	n	n
SMILES	WT yeast gro inh	L major viab	CHOP inhibitor	Arbovirus anti
COc1ccccc1-c1nc(-c2ccc(Br)o2)no1	n	n	73	n
COC(=O)c1sc(NC(=O)CSc2n[nH]c(N)n2)c(C(=O)OC)c1C	n	n	n	n
NC(=O)N=Nc1c2[nH]c3ccccc3nc-2c2ccccc12	x	x	n	x
COc1cccc(C2C(C(=O)OCc3ccccc3)=C(C)Nc3ncnn32)c1OC (centres undefined)	n	91	n	n
COc1cc(SC)ccc1C(=O)NCC1CCCO1 (centres undefined)	86	n	n	n
CC(=O)Nc1ccc(NC(=O)C(=O)N/N=C/c2cccnc2)cc1	x	x	n	x
CCNC(=S)Nc1ccc(S(=O)(=O)Nc2cc(C)nc(C)n2)cc1	n	n	n	n
Clc1ccc(Cn2c(CN3CCCC3)nc3ccccc32)cc1	n	100	n	n
CCc1ccccc1NC(=O)CSc1nc2n[nH]c(C)c2c(=N)n1-c1cccc(OC)c1	n	90	n	n
COc1ccc(-c2cc(C(=O)Nc3cc(OC)cc(C(=O)Nc4cccc(C(F)(F)F)c4)c3)[nH]n2)cc1	x	x	n	x
O=C(O)C1C2C=CC(C2)C1C(=O)Nc1ccc(C(=O)N2CCCCC2)cc1 (centres undefined)	68	n	n	n
O=c1c2ccccc2c(-c2cccc(C(F)(F)F)c2)nn1-c1ccccc1	x	x	n	x
CC(=O)c1ccccc1NC(=O)Cn1c(=O)cnc2ccccc21	n	58	n	n
CCOC(=O)c1c(NC(=O)C2CCN(S(=O)(=O)c3cccs3)CC2)sc(C)c1C	75	n	n	n

Screening data from PubChem.
